Source: PubChem BioAssay (NCI)
The panel holds about 79,000 compounds, 15% with a hit somewhere; the sample as a whole holds those more often. Values without a mark were called inactive. The source made the active and inactive calls. No stated cut-off is given here; in the data, active means growth inhibition above about 70%; inactive means the rest.

How the values were obtained:
[1] = NCI Yeast Anticancer Drug Screen. Data for the rad50 strain (AID 155);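 further: 0% = growth of vehicle-only cultures of the same strain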; settings: S. cerevisiae rad50 strain growth inhibition; at 50.0 µM; hits give high values
Procedure, shortened: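 Compounds were tested on a yeast strain with an engineered DNA damage repair alteration; the reported value is growth inhibition normalised to vehicle treatment.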

[2] = NCI Yeast Anticancer Drug Screen. Data for the mec2-1 strain (AID 157); settings: S. cerevisiae mec2-1 strain, at 50.0 µM, hits give high values
Procedure, shortened: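 Cells of the genetically defined mec2-1 yeast strain are incubated with test compound. Inhibition of growth is calculated against vehicle-treated controls.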

[3] = NCI Yeast Anticancer Drug Screen. Data for the sgs1 mgt1 strain (AID 161);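 further: 0% = growth of cultures given vehicle only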; settings: S. cerevisiae sgs1 mgt1 strain, at 50.0 µM, hits give high values
Procedure, shortened: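 Genetically altered yeast, compound exposure, growth inhibition relative to vehicle.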

[4] = NCI Yeast Anticancer Drug Screen. Data for the cln2 rad14 strain (AID 165);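 further: 0% = growth equal to vehicle treated cultures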; settings: S. cerevisiae cln2 rad14 strain, at 50.0 µM, hits give high values
Procedure, shortened: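 The screen exposed genetically defined yeast (cln2 rad14) to test compounds and scored growth inhibition relative to vehicle-treated controls.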

[5] = NCI Yeast Anticancer Drug Screen. Data for the bub3 strain (AID 167); settings: S. cerevisiae bub3 mutant strain, at 50.0 µM, hits give high values
Procedure, shortened: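 Growth of a checkpoint-deficient yeast mutant is measured after compound exposure. Values represent inhibition relative to vehicle.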

[6] = NCI Yeast Anticancer Drug Screen. Data for the mlh1 rad18 strain (AID 175); settings: S. cerevisiae mlh1 rad18 strain growth inhibition; at 50.0 µM; hits give high values
Procedure, shortened: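 Compound-treated yeast growth, normalised to vehicle controls. Strain bears defined DNA repair mutations.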

Compound	growth inhibition [1]	growth inhibition [2]	growth inhibition [3]	growth inhibition [4]	growth inhibition [5]	growth inhibition [6]
CCCC1CCCC12CCc1ccccc1C2=O (stereo not drawn)	15.3%	-6.15%	-11.1%	10.1%	-5.8%	1.15%
COn1nnc2c([N+](=O)[O-])cccc21	18.8%	-6%	-3.15%	-22.9%	-16.4%	5%
CC(=O)OC1C(C(O)CO)OC2OC(C)(C)OC21 (stereo not drawn)	-10.9%	-14.1%	-14%	-58.8%	-59.5%	-6.25%
CCOC(=O)c1c(OC)ccc2ccccc12	13.3%	10.7%	4%	-29.9%	21.6%	0.35%
Cc1cc(N=Nc2ccc(O)c3ncccc23)c2ccccc2n1	9.5%	6.85%	22.8%	-4.9%	18%	19.1%
CC(SC(=S)N1CCOCC1)c1cc2oc(=O)n(C)c2cc1Cl (stereo not drawn)	2.4%	7.95%	8.35%	-5.15%	24.8%	20.5%
CCCCOC(=O)NC(=O)c1cn(CCCOC(=O)CCCCCCCCC(=O)OCCCn2cc(C(=O)NC(=O)OCCCC)c(=O)[nH]c2=O)c(=O)[nH]c1=O	-23.2%	-28.2%	-32.8%	5.05%	-5.85%	-35.9%
FC(F)(F)c1cccc(NC(=S)SCc2ccc(Cl)c(Cl)c2)c1	98.3% (active)	98.8% (active)	98.8% (active)	99.1% (active)	98% (active)	98.2% (active)
CCOC(=O)CCC(C(=O)OCC)C(C)C(=O)OCC (stereo not drawn)	-25.4%	-19.1%	-25.8%	-11.7%	4.1%	-15.2%
CCC1CC(O)c2ccccc2O1 (stereo not drawn)	-7.85%	-4.2%	-5.95%	8.85%	-0.35%	-1.65%
Cc1cc2c(cc1Cl)SC(N/N=C(\N)c1ccc(Cl)cc1)=NS2(=O)=O	-34.2%	-0.8%	-12.3%	-16.2%	-14.4%	-8.1%
CCOC(=O)c1ccnc(F)c1	3.8%	-15.7%	-6.15%	-8.8%	1%	3.6%
O=C1CSC(c2cccs2)N1CCN1C(=O)CSC1c1cccs1 (stereo not drawn)	4.65%	-2.1%	-6.2%	-6.75%	1.1%	-0.25%
O=S(=O)(Nc1ccc(Cl)cc1)c1ccc(F)cc1	-9.45%	-15.8%	-11.6%	11.9%	-29.1%	3.95%
CC(C)CC(NC(=O)c1cc([N+](=O)[O-])cc([N+](=O)[O-])c1)C(=O)O (stereo not drawn)	-2%	-2.7%	16.1%	8.5%	-41.2%	-5.5%
Nc1nnc2nc(CC(=O)c3ccccc3[N+](=O)[O-])c(CC(=O)c3ccccc3[N+](=O)[O-])nn12	1%	6.05%	18.1%	-13.3%	-27.4%	8.8%
Cc1cc(C)c(N)c(C(=O)O)c1	-46.5%	-34.6%	-39.8%	-16.1%	-47%	-15.9%
CC(C)C1CC[N-]CC1.CC(C)C1CC[N-]CC1.[Cl][Pt+2][Cl]	82.6% (active)	48%	86.3% (active)	18.9%	36.6%	75.4% (active)
C=C1C(=O)OC2C[C@@]3(C)CCCC(=C)C3CC12 (stereo partly drawn)	21.4%	21.1%	32.1%	28.6%	20.6%	13%

Compound	growth inhibition [1]	growth inhibition [2]	growth inhibition [3]	growth inhibition [4]	growth inhibition [5]	growth inhibition [6]
CCC1C(C)(C)c2cc(C)c(C(C)=O)cc2C1(C)C (stereo not drawn)	-8.1%	-8.75%	7.15%	-49.5%	25.6%	-3.75%
CC(=O)C1=CN(Cc2ccccc2)C(O)CC1C(N)=O (stereo not drawn)	7.55%	-12.6%	4.7%	10.8%	16.1%	1.3%
Cc1cc(O)c2c(c1)C(=O)c1c(-c3ccc(O)c4c3C(=O)c3c(O)c(C)cc(O)c3C4=O)ccc(O)c1C2=O	-30.7%	-19.8%	-17.1%	9.05%	-26.8%	-24.4%
N#CCc1c(-c2ccccn2)[nH]c2ccccc12	9.25%	1.35%	-3%	18.8%	-11.2%	12%
Cc1cc(OC(=O)c2ccccc2)c(C)c(C)c1OC(=O)c1ccccc1	6.15%	-7.95%	15.2%	9.2%	8.4%	21.1%
CC1(C)COC(=O)/C1=C/C#N	5.1%	2.6%	-1.5%	-38.5%	-12.4%	12.3%
O=c1/c(=C/c2ccc(Cl)cc2Cl)sc2nc3ccccc3n12	4.1%	-23.4%	-0.15%	-12.8%	-22.5%	-7.45%
CCOC1Oc2ccccc2-c2nc(C)c(C#N)cc21 (stereo not drawn)	1.65%	7.75%	15.9%	-66.5%	15.8%	12.4%
O=C1CN(C(=O)c2ccccc2)C(=S)N1	22.5%	6.7%	11.7%	-17.9%	4.75%	4.5%
N#C/C(C(=O)NCc1ccccc1)=C(/N)N1CCCC1	-4.95%	-16.2%	0.25%	-16.6%	-5.3%	-0.15%
C=C(C)CNCC(=C)C	35.3%	14.1%	-8.25%	-16.8%	17.9%	21.6%
S=c1nc(NCc2ccccc2)[nH]c2[nH]ncc12	-6.55%	-17.2%	-1.6%	-17.2%	-21%	-2.55%
CCOC(C)C(=O)C=O (stereo not drawn)	-17.9%	-13.6%	-17.2%	-4.55%	-13.4%	-8.4%
COc1cc2c(cc1O)C(=O)CCC(C(=O)O)=C2	14.2%	-12.8%	3.65%	-14.8%	2%	14.6%
Nc1ccnc(Sc2ncccc2[N+](=O)[O-])n1	1.2%	-8.15%	-5.75%	-47.8%	7.8%	1.3%
CN1N=C2c3ccccc3OC(c3ccccc3)[C@H]2C1c1ccccc1 (stereo partly drawn)	-46.8%	-47.2%	-40.2%	-3.8%	-61.4%	-41.7%
Cc1nc2c(=O)n3c4c(cccc4c2o1)CCC3	14.4%	10.4%	21.6%	14.5%	14.5%	-48.4%
CCOC(=O)C(C)(C)/C=C\C(Cl)=C(Cl)Cl	4.1%	4.2%	8.75%	4.25%	19.2%	-34.5%
COC(=O)C(Cc1ccccc1)NCCN (stereo not drawn)	-0.1%	7.4%	-3.9%	-17%	-5.95%	2.1%
